# Results taken from PubChem BioAssay (NCATS).
# Values joined by “and” are separate entries in the source; they are usually repeats but may differ in a detail not shown here. Identical values can stand only once. Inconclusive results are not listed. Some compounds were tested as several samples or in several runs, with calls that do not always agree. Active and inactive are the calls of the source. Calls come from the whole dose curve; as a rule, active = well fitted inhibition curve with a large enough effect; inconclusive = small, poorly fitted or top-dose-only effect; inactive = no such curve, though single readings can be large or run the other way.
# Molecular target: Cytochrome P450 2D6 (Homo sapiens) (UniProt P10635)
# Assay: qHTS Assay for Inhibitors and Substrates of Cytochrome P450 2D6 (AID 891); note: nearly all actives have a fitted effect of over 60% in size
# Details: recombinant CYP2D6, luciferin-ME EGE luminescence; series mostly up to 57.1 µM; activity change, negative = inhibition: at the top concentration
# Experimental: NIH Molecular Libraries Screening Centers Network [MLSCN]
# NIH Chemical Genomics Center [NCGC]
# The P450 gene superfamily is involved in the metabolism and clearance of xenobiotics. This assay used human CYP2D6 to measure the demethylation of ethylene glycol ester of luciferin 6' methyl ether (Luciferin-ME EGE; […]) to luciferin. The luciferin is then measured by luminescence after the addition of a luciferase detection reagent. Luciferin-ME EGE concentration in the assay was equal to its Km for CYP2D6. Inhibitors and some substrates limit the production of luciferin, and decrease measured luminescence.
# NCGC Assay Protocol Summary:
# Two uL of enzyme and substrate mix (final concentrations: 5nM CYP2D6, 30uM Luciferin-ME EGE, 100mM KPO4) were dispensed into a white, solid bottom 1536-well microtiter plate. 23nL of compound was transferred by a pin tool. The plate was incubated at room temperature for 10 min. Two uL of an NADPH regeneration solution (Promega supplied reagent) was dispensed and the reaction was allowed to continue for 60 min at room temperature. Then the reaction was stopped by reconstituted luciferin detection buffer. After another 20 min of incubation the plate was read on the ViewLux (Perkin Elmer) at 60 sec exposure and 2x2 binning. This protocol was carried out with Promega-Glo reagents and further information can be found at http://www.promega.com/tbs/tb325/tb325.pdf. Data were normalized to the to AC100 inhibition (1.43 uM quinidine).
# Keywords: P450, CYP2D6, Luciferase, MLSMR, MLSCN, NIH Roadmap, qHTS, NCGC
# % is set by controls: 0 for no effect and ±100 for the full control effect; potency is the fitted concentration of half-maximal effect.
# Sequence of Cytochrome P450 2D6 (Homo sapiens) (P10635 whole entry, looked up): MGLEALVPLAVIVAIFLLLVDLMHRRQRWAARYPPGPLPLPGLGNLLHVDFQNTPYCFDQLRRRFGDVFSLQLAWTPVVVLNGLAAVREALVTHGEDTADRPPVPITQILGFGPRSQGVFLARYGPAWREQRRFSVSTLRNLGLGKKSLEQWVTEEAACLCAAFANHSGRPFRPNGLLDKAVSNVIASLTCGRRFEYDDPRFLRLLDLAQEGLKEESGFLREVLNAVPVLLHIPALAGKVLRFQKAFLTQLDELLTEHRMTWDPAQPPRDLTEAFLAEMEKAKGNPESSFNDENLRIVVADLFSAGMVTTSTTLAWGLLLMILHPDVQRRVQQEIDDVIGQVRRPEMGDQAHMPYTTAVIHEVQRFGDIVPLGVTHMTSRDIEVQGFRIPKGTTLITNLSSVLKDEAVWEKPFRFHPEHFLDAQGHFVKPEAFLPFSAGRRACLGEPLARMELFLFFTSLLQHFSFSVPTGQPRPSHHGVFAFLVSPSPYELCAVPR
SMILES,Potency,"activity change, negative = inhibition"
Clc1ccccc1-c1ccc2ncnc(NCc3cccnc3)c2c1,6310 nM (active),–
O=C(c1ccncc1)N1CCC2(CC1)CN(C(c1ccccc1)c1ccccc1)C2,25.1 nM (active),–
CN(C)Cc1ccccc1-c1nc(N2CCOCC2)c2ccccc2n1,7940 nM (active),–
CN(C)C(=O)c1ccc(-c2cncnc2N2CCNCC2)cc1,7940 nM (active),–
CN1CCN(c2ncnc3ccc(-c4ccc5c(c4)OCO5)cc23)CC1,251 nM (active),–
Cc1noc(C)c1C(=O)N1CCC2(CCCN(C(c3ccccc3)c3ccccc3)C2)CC1,2000 nM (active),–
CCNc1ncc2nc(C)c(=O)n(-c3ccc(OC)cc3)c2n1,–,-2.35% (inactive)
CC(C)CN1CC[C@@]2(CCCN(C(=O)c3csnn3)C2)C1,501 nM (active),–
CCNc1ncc2nc(-c3cc(F)cc(F)c3)c(=O)n(C[C@H]3CCCO3)c2n1,158 nM (active),–
CC(C)NC(=O)N1CCCC2(CCN(S(=O)(=O)c3ccccc3)CC2)C1,316 nM (active),–
CC(=O)N1CCC2(CCCN(C(c3ccccc3)c3ccccc3)C2)CC1,7940 nM (active),–
COC(=O)N1CCC2(CC1)CN(C(c1ccccc1)c1ccccc1)C2,794 nM (active),–
Cc1ccccc1-c1nccc(NCc2cccs2)n1,2510 nM (active),–
COc1ccccc1CN1CC2(CCN(S(C)(=O)=O)CC2)C1,–,21.7% (inactive)
COc1ccccc1CN1CC[C@@]2(CCCN(S(C)(=O)=O)C2)C1,316 nM (active),–
O=C(c1cnccn1)N1CCC[C@@]2(CCN(Cc3cc(C(F)(F)F)cc(C(F)(F)F)c3)C2)C1,3160 nM (active),–
CN1CCN(c2ncncc2-c2ccc(C(=O)N(C)C)cc2)CC1,251 nM (active),–
CN(Cc1ccco1)c1ncnc2ccc(-c3cccnc3)cc12,2000 nM (active),–
Cc1cccc(CNc2ccnc(-c3cccnc3)n2)c1,631 nM (active),–
c1cncc(CNc2nc(-c3ccoc3)nc3ccccc23)c1,5010 nM (active),–

SMILES,Potency,"activity change, negative = inhibition"
O=C(c1ccncc1)N1CCC2(CC1)CCN(c1cccc(-c3ccccc3)c1)CC2,7940 nM (active),–
Cn1cccc1C(=O)N1CCC[C@@]2(CCN(Cc3ccccc3)C2)C1,2000 nM (active),–
COc1ccc2[nH]cc(CCNc3ncnc4ccc(-c5cccnc5)cc34)c2c1,7940 nM (active),–
O=C(c1ccncc1)N1CCC2(CC1)CCN(C(c1ccccc1)c1ccccc1)CC2,3160 nM (active),–
Cc1ccccc1-c1ccc2ncnc(NC3CC3)c2c1,7940 nM (active),–
c1csc(CNc2ccnc(-c3ccoc3)n2)c1,3160 nM (active),–
COc1ccc(CNc2ncnc3ccc(-c4ccccc4CN(C)C)cc23)c(OC)c1,1260 nM (active),–
O=C(c1csnn1)N1CCC[C@@]2(CCN(Cc3nccs3)C2)C1,5010 nM (active),–
COc1ccccc1CN1CC[C@@]2(CCCN(C(C)=O)C2)C1,3160 nM (active),–
CN(C)Cc1ccccc1-c1nc(N(C)C)c2ccccc2n1,2510 nM (active),–
COCC(=O)N1CCC[C@@]2(CCN(C(=O)Nc3cccc(C#N)c3)C2)C1,–,11.7% (inactive)
CN(CCOc1ccc(C[C@H](Nc2ccccc2C(=O)c2ccccc2)C(=O)O)cc1)c1ccccn1,inactive and 31.6 nM (active),–
CN(C)c1ccc(-c2cc(-n3ccnc3)ncn2)cc1,7940 nM (active),–
COc1ccc(-n2c(=O)c(-c3cccs3)nc3cnc(N(C)C)nc32)cc1,–,-4.44% (inactive)
COC(=O)N1CCC2(CCCN(Cc3ccccc3OC)C2)CC1,3160 nM (active),–
COc1ccc(NC(=O)N2CC[C@@]3(CCCN(C(=O)c4cnccn4)C3)C2)cc1,–,25.3% (inactive)
N=C1Sc2ccccc2C2=NCCCN12,–,-17.8% (inactive)
O=C(c1ccncc1)N1CCC2(CC1)CN(c1ccccc1)C2,7940 nM (active),–
CC(C)NC(=O)N1CC[C@@]2(CCCN(C(=O)Oc3ccccc3)C2)C1,–,6.92% (inactive)
CC(C)CN1CC[C@@]2(CCCN(S(=O)(=O)c3ccccc3)C2)C1,501 nM (active),–
